Test results as given in PubChem BioAssay.
Activity calls are given as the source filed them.

Tests used:
[1] = binders of probe aFSTL3 on microarray, primary screen, stem cell growth factor project, biochemical, small-molecule microarray, fluorescence 635/667 (AID 1064); conditions: higher = more signal;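 also: measures binding of the biotinylated anti-FSTL3 antibody to printed compounds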
[2] = binders from COS7 lysate, DM2A8 probe, primary screen, torsin A project, cell lysate, small-molecule microarray, fluorescence 635/667 (AID 1065); conditions: higher = more signal, COS7 lysate expressing mutant human TOR1A
[3] = binders of probe aFGF2 on microarray, primary screen, stem cell growth factor project, biochemical, small-molecule microarray, fluorescence 635/667 (AID 1067); conditions: higher = more signal;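 also: measures binding of biotinylated aFGF2 protein to printed compounds on slides; z-score merges feature fluorescence and signal-to-noise across triplicate slides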
[4] = binders of probe aFGF10 on microarray, primary screen, stem cell growth factor project, biochemical, small-molecule microarray, fluorescence 635/667 (AID 1071); conditions: higher = more signal;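 also: score merges 667 nm spot intensity and signal to noise from triplicate slides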
[5] = molecular target: Neurogenic locus notch homolog protein 2 (Homo sapiens) (UniProt Q04721); experiment: Notch2 binders on small-molecule microarrays, primary screen, biochemical, small-molecule microarray, 635 nm fluorescence, stem cell growth factors (AID 1073); conditions: Notch2 binding, higher = more signal
[6] = molecular target: Pro-neuregulin-1, membrane-bound isoform (Homo sapiens) (UniProt Q02297); experiment: NRG1 binders on small-molecule microarrays, primary screen, psychiatric disease protein project, biochemical, small-molecule microarray, fluorescence 635/667 (AID 1075); conditions: NRG1 binding, 635 nm fluorescence, higher = more signal;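 also: score combines 667 nm spot fluorescence with signal to noise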
[7] = system: Neuregulin-1 EGF-like domain; experiment: binders of neuregulin-1 EGF-like domain, primary screen, biochemical, small-molecule microarray, 635 nm fluorescence (AID 1081); conditions: small-molecule microarray binding, higher = more signal;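 also: binding of the protein to compounds printed on small-molecule microarray slides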
[8] = FRG1 promoter luciferase signal modulators, primary screen, FRG1 inhibition for FSHD, cell-based, C2C12 myotubes, firefly/Renilla luciferase, luminescence (AID 1084); conditions: higher = more signal, called active from +8 up or from −8 down
[9] = binders of probe aFST on microarray, primary screen, stem cell growth factor project, biochemical, small-molecule microarray, fluorescence 635/667 (AID 1086); conditions: higher = more signal;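 also: score merges 667 nm fluorescence with signal-to-noise of each printed compound spot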
[10] = binders of probe aHhip on microarray, primary screen, stem cell growth factor project, biochemical, small-molecule microarray, fluorescence 635/667 (AID 1087); conditions: higher = more signal;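 also: score merges spot fluorescence at 667nm with spot signal to noise ratio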

Sequence of Neurogenic locus notch homolog protein 2 (Homo sapiens) (Q04721 whole entry, looked up, canonical isoform): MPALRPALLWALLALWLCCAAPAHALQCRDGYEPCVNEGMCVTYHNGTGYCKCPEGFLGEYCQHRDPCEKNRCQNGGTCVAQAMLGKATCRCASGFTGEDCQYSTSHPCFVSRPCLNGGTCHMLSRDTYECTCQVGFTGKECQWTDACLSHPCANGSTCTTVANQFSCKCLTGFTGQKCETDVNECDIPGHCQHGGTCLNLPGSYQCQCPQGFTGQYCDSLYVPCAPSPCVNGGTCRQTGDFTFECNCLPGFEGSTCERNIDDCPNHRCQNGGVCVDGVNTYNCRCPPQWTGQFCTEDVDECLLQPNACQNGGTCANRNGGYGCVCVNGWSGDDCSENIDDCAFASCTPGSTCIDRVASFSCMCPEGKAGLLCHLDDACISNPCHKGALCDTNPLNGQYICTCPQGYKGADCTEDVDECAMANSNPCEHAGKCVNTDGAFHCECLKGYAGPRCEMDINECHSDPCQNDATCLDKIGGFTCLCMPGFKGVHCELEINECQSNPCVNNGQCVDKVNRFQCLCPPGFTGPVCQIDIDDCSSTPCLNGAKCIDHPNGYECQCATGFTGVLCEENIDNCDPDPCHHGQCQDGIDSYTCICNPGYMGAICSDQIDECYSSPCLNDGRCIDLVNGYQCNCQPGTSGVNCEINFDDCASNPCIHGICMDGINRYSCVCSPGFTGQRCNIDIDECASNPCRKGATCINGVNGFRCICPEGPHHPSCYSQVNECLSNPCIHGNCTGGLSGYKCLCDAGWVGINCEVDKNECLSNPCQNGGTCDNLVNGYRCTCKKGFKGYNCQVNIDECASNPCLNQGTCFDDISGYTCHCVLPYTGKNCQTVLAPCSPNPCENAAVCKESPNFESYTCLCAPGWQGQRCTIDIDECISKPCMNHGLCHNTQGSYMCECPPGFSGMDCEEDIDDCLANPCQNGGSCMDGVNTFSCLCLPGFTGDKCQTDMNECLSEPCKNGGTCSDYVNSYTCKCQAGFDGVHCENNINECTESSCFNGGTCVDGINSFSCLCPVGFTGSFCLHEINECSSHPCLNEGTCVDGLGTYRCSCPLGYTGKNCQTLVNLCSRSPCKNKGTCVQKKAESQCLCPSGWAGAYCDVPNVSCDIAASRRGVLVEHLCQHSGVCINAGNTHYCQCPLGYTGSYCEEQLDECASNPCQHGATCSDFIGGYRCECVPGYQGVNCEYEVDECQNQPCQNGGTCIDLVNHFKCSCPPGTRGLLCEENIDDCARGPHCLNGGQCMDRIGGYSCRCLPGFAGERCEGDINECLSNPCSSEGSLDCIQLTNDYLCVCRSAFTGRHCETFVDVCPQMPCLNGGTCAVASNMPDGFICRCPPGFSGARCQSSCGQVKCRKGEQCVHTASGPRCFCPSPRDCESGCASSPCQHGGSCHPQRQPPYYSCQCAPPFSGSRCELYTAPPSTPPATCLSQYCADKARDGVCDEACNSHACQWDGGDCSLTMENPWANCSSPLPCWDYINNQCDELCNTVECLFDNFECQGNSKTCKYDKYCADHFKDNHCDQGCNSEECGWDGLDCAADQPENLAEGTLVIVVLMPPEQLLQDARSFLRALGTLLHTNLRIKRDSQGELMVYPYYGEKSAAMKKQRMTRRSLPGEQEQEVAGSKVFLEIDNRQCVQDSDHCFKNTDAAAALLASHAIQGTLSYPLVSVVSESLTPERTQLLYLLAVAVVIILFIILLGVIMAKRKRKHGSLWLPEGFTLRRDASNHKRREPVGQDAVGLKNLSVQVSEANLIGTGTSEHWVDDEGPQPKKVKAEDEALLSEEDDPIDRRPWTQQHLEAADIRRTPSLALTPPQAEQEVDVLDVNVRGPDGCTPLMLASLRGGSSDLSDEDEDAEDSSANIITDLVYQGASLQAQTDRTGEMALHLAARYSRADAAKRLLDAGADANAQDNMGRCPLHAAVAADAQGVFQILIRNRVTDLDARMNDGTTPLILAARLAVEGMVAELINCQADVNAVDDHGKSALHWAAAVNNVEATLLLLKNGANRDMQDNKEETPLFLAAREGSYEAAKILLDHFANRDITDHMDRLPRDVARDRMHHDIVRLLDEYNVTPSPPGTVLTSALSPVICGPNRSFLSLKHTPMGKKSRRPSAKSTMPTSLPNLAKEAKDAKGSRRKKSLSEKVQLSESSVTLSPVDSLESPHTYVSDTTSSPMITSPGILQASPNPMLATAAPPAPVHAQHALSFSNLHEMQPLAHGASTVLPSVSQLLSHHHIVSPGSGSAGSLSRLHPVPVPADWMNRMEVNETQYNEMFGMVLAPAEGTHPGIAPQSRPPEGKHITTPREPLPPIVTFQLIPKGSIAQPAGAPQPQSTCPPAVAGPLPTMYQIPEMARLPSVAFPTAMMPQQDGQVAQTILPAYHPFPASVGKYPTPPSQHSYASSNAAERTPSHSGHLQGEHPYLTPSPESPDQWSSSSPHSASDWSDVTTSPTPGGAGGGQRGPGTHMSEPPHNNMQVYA
Sequence of Pro-neuregulin-1, membrane-bound isoform (Homo sapiens) (Q02297 whole entry, looked up, the tested form may be a part, canonical isoform): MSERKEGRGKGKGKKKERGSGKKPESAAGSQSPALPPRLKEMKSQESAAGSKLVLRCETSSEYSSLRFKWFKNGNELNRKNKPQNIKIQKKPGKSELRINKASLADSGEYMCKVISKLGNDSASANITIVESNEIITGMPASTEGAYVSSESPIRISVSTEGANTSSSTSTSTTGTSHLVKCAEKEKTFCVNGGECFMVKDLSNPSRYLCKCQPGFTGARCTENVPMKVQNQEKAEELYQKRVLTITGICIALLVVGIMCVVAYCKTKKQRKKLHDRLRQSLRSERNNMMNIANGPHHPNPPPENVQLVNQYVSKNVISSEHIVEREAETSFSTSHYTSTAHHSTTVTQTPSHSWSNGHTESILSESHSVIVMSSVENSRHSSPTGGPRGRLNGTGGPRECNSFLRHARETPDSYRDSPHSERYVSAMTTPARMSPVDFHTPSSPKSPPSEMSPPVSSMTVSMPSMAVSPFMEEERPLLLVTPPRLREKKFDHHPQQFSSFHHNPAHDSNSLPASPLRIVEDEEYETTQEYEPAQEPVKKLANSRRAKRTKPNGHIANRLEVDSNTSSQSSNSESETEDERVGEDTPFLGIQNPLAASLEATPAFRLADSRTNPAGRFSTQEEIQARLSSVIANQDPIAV

SMILES	composite z-score [1]	composite z-score [2]	composite z-score [3]	composite z-score [4]	composite z-score [5]	composite z-score [6]	composite z-score [7]	z-score [8]	composite z-score [9]	composite z-score [10]
COCC1C2CC[C@H]3C(OCc4ccc(F)cc4C(F)(F)F)OC[C@]4(C)[C@H]3C2=C(CN4C(=O)OC(C)(C)C)[C@H](C)C1COC (stereo not given in full)	0.409	0.0838	0.0807	0.224	1.58	2.05	0.782	-0.255 (inactive)	0.945	-0.0672
COC(=O)[C@@]1(Cc2ccc(F)cc2)[C@H]2c3cc(C(=O)N4CCCC4)n(CCc4ccc(OC)c(Br)c4)c3C[C@H]2CN1C(=O)c1ccccc1	0.502	1.27	0.266	0.832	1.83	1.55	1.29	-0.784 (inactive)	1.94	1.68
COCCCNC(=O)[C@@]1(C)c2ccccc2C(=O)N(Cc2ccccc2)[C@H]1c1ccc(CO)cc1	0.235	0.0748	-0.173	-0.979	-1.19	1.88	1.5	-1.24 (inactive)	-0.353	-0.147
COc1ccc([Si](C)(C)[C@H]2[C@H](CC(=O)N3Cc4ccccc4C[C@H]3CO)O[C@@]3(C(=O)N(Cc4cccc(I)c4)c4ccccc43)[C@@H]2C)cc1	-0.0638	2.29	-0.0158	0.142	0.379	0.438	0.853	-2.84 (inactive)	-0.186	0.289
C=CCN1Cc2ccccc2C[C@]2(N=C(c3ccc(OCCCO)cc3)O[C@@H]2c2ccccc2)C1=O	0.211	0.363	-0.0883	-0.147	0.977	0.414	1.35	-3.57 (inactive)	0.607	0.0722
COCCOC(=O)N1C(=O)[C@@]2(c3cc(C#CCC(C(=O)OC)C(=O)OC)ccc31)[C@H](c1ccccc1OCCO)N1[C@H](c3ccccc3)[C@H](c3ccccc3)OC(=O)[C@H]1[C@@H]2C(=O)Nc1nc2ccccc2s1	-0.144	1.2	-0.0335	1.19	1.2	1.37	1.06	0.0053 (inactive)	0.417	0.417
C[N+](C)(C)CCCCNC(=O)[C@H]1C[C@H]2C(=O)N3CCC[C@H]3C(=O)N2[C@H]1c1ccc(O)cc1	-0.32	0.799	-0.12	1.15	0.534	-0.0852	1.34	1.42 (inactive)	0.446	0.176
CCN(CC)c1ccc(N2CC=CC34O[C@@H]5C=CCCOC(=O)C5[C@H]3C(=O)N(CCCO)[C@@H]4C2=O)cc1 (stereo not given in full)	-0.0768	-0.288	-0.158	-0.332	-0.816	-0.613	-0.0612	-0.306 (inactive)	-0.177	-0.134
CC(C)N1C(=O)c2ccccc2[C@](C)(C(=O)NC2CC2)[C@@H]1c1ccc(CO)cc1	-0.181	0.007	-0.129	-0.0282	0.38	0.602	1.21	-0.0117 (inactive)	0.048	0.0246
COCCn1c(C(=O)N(C)C)cc2c1C[C@H]1CN(C(=O)c3ccccc3)[C@@](Cc3ccc(F)cc3)(C(=O)OC)[C@@H]21	0.0407	-0.0248	0.203	0.651	1.56	1.11	0.998	0.592 (inactive)	0.576	-0.0347
O=C1O[C@@H](c2ccccc2)[C@@H](c2ccccc2)N2[C@@H](c3ccc(O)cc3)[C@]3(C(=O)Nc4ccc(C#CCCO)cc43)[C@@H](C(=O)O)[C@H]12	3.16	0.489	0.548	0.306	0.725	1.91	1.07	-0.55 (inactive)	2.44	1.69
CN1C(=O)C2C=CC(C(O)C(c3ccccc3)c3ccccc3)N(Nc3ccccc3)C2C1=O (stereo not given)	-0.0907	0.403	0.0814	0.868	1.48	1.94	1.21	-0.704 (inactive)	1.37	-0.131
[N-]=[N+]=Nc1ccccc1[C@H]1OC(c2ccc(OCCCO)cc2)=N[C@@]1(CCS(=O)(=O)c1ccccc1)C(=O)N1CCOCC1	1.84	0.962	0.45	1.13	1.7	1.66	1.27	5.15 (inactive)	1.53	-0.372
NC(=O)NCC#Cc1ccc2c(c1)[C@]1(C(=O)N2)[C@H](c2ccccc2OCCO)N2[C@H](c3ccccc3)[C@H](c3ccccc3)OC(=O)[C@H]2[C@@H]1C(=O)N1CCCCCCC1	3.75	1.38	0.866	0.803	1.38	1.31	1.08	-1.7 (inactive)	3.41	3.04
COCCOC(=O)N1C(=O)[C@@]2(c3cc(C#Cc4ccc(OC)cc4)ccc31)[C@H](C(N)=O)[C@H]1C(=O)O[C@H](c3ccccc3)[C@H](c3ccccc3)N1[C@@H]2c1ccc(O)cc1	-0.39	-0.343	-0.167	-0.206	-1.64	-0.55	-0.297	0.961 (inactive)	-1.05	-0.376
COC(=O)[C@@]1(Cc2ccc(OC)cc2)[C@H]2c3cc(C(=O)N(C)C)n(CCSCCO)c3C[C@H]2CN1C(=O)c1ccccc1	0.172	-0.233	0.164	0.979	1.61	1.47	1.22	-1.35 (inactive)	0.547	-0.04
C=CCN1C(=O)[C@@]2(O[C@@H](CCO)[C@H]([Si](C)(C)c3ccc(OC)cc3)[C@H]2C)c2cc(N3C(=O)COc4ccccc43)ccc21	-0.351	0.28	-0.0293	1.02	0.227	1.02	0.746	-1.54 (inactive)	0.975	-0.358
C=C[C@H](C)[C@H](O)c1ccc(OCCO)cc1	0.254	-0.716	-0.243	-1.14	-2.21	-0.758	-0.694	5.78 (inactive)	-0.91	-0.204
CN1C(=O)C2C=CC(C(O)c3ccc(Br)cc3)N(Nc3ccccc3)C2C1=O (stereo not given)	0.607	1.46	-0.0747	-0.287	-0.468	0.648	0.728	0.665 (inactive)	-0.118	-0.0346
Cc1ccc(N2C(=O)c3ccccc3[C@](C)(C(=O)NCCN3CCOCC3)[C@@H]2c2ccc(CO)cc2)nc1	1.54	-0.653	-0.0249	-0.112	-1.41	-0.819	0.0367	0.517 (inactive)	-0.748	-0.287
COC(=O)[C@@]1(Cc2ccc(F)cc2)[C@H]2c3cc(C(=O)N(C)C)n(Cc4ccccn4)c3C[C@H]2CN1C(=O)c1ccccc1	0.449	0.55	0.25	0.658	1.65	1.42	1.38	3.37 (inactive)	1.55	1.49
CCN(CC)c1ccc(N2CC=CC34O[C@@H]5C=CCOC(=O)[C@@H]5[C@H]3C(=O)N(CCCCCO)[C@@H]4C2=O)cc1 (stereo not given in full)	0.594	2.08	-0.129	-0.39	-0.866	1.42	1.53	-0.309 (inactive)	-0.409	-0.0618
O=C1C2C=CC(C(O)CCc3ccccc3)N(Nc3ccccc3)C2C(=O)N1c1ccccc1 (stereo not given)	0.572	1.83	0.288	0.83	1.61	2.09	1.22	0.0878 (inactive)	1.15	-0.0645
O=C(CS)NCCCCCCNC(=O)[C@H]1C[C@H]2C(=O)N3CCC[C@H]3C(=O)N2[C@H]1c1ccc(O)cc1	0.112	-0.0248	-0.0759	-0.15	-0.183	0.883	1.31	1.04 (inactive)	0.416	0.0749
O=C1C[C@@](C(=O)O)(c2ccc([N+](=O)[O-])cc2)[C@@H](c2ccc(CO)cc2I)N1C1CCCCC1	0.0508	0.0298	-0.0256	0.798	1.11	1.39	0.94	-1.26 (inactive)	0.797	0.12
C=CCOC(=O)[C@H]1[C@@H]2C(=O)O[C@@H](c3ccccc3)[C@@H](c3ccccc3)N2[C@@H](c2ccc(OCCOC(=O)[C@H]3C[C@H]4C(=O)N[C@@H](CCCC[N+](C)(C)C)C(=O)N4[C@H]3c3ccc(O)cc3)cc2)[C@]12C(=O)Nc1ccccc12	0.104	0.154	-0.1	0.276	0.193	0.06	1.09	0.131 (inactive)	0.357	-0.608
C=C(C)[C@@H]1CC=C(C(O)C2C=CC3C(=O)N(Cc4ccccc4)C(=O)C3N2n2cnnc2)CC1 (stereo not given in full)	0.29	0.271	-0.0877	-0.215	-0.274	0.485	0.703	0.225 (inactive)	0.325	0.208
